The supplement of paper PMC7411054

What was measured:
Experiment in all cases: phenotypically active (imaging signature differs from DMSO and reproducible) at any of 0.3-9 uM (binary (1 = active, 0 = inactive)); higher = active
Details in all cases: treatment time: 24 h
[1] = test system: A549-ACTB-RAB5A
Method in brief: (§1)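 The reporter lines, fifteen in total and built by gene editing in A549, HepG2 and WPMY1 cells, used BFP for segmentation alongside GFP and RFP/FusionRed markers. Each was treated at 0.3, 1, 3 or 9 µM for 24 h in four wells and then imaged live, with live-cell features normalised to solvent control wells. Deviation meant ≥3 of 4 wells beyond the 95th percentile of control Euclidean distances; reproducibility meant a median replicate Pearson correlation above the 95th percentile of non-replicates. Only conditions meeting both were scored as phenotypically active.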

[2] = test system: A549-CANX-COX4
Method in brief: as §1

[3] = test system: A549-GM130-SQSTM1
Method in brief: as §1

[4] = test system: A549-TP53BP1-CLTA
Method in brief: as §1

[5] = test system: A549-TUBA1B-RELA
Method in brief: as §1

[6] = test system: HepG2-ACTB-RAB5A
Method in brief: as §1

[7] = test system: HepG2-CANX-COX4
Method in brief: as §1

[8] = test system: HepG2-GM130-SQSTM1
Method in brief: as §1

[9] = test system: HepG2-TP53BP1-CLTA
Method in brief: as §1

[10] = test system: HepG2-TUBA1B-RELA
Method in brief: as §1

[11] = test system: WPMY1-ACTB-RAB5A
Method in brief: as §1

[12] = test system: WPMY1-CANX-COX4
Method in brief: as §1

[13] = test system: WPMY1-GM130-SQSTM1
Method in brief: as §1

[14] = test system: WPMY1-TP53BP1-CLTA
Method in brief: as §1

[15] = test system: WPMY1-TUBA1B-RELA
Method in brief: as §1

Measured: phenotypically active

Nc1ccc(C(=O)O)c(O)c1 [aminosalicylate]
inactive: [1] 0 | [2] 0 | [3] 0 | [4] 0 | [5] 0 | [6] 0 | [7] 0 | [8] 0 | [9] 0 | [10] 0 | [11] 0 | [12] 0 | [13] 0 | [14] 0 | [15] 0

Cc1c(-c2cnccn2)ssc1=S [Oltipraz]
inactive: [1] 0 | [2] 0 | [3] 0 | [4] 0 | [5] 0 | [6] 0 | [7] 0 | [8] 0 | [9] 0 | [10] 0 | [11] 0 | [12] 0 | [13] 0 | [14] 0 | [15] 0

O=C(O)CCCC[C@@H]1SC[C@@H]2NC(=O)N[C@@H]21 [Biotin]
inactive: [1] 0 | [2] 0 | [3] 0 | [4] 0 | [5] 0 | [6] 0 | [7] 0 | [8] 0 | [9] 0 | [10] 0 | [11] 0 | [12] 0 | [13] 0 | [14] 0 | [15] 0

CCCNC(C)C(=O)Nc1c(C)csc1C(=O)OC (stereo not given) [articaine]
inactive: [1] 0 | [2] 0 | [3] 0 | [4] 0 | [5] 0 | [6] 0 | [7] 0 | [8] 0 | [9] 0 | [10] 0 | [11] 0 | [12] 0 | [13] 0 | [14] 0 | [15] 0

CC(=O)OC(C)C[N+](C)(C)C (stereo not given) [methacholine]
inactive: [1] 0 | [2] 0 | [3] 0 | [4] 0 | [5] 0 | [6] 0 | [7] 0 | [8] 0 | [9] 0 | [10] 0 | [11] 0 | [12] 0 | [13] 0 | [14] 0 | [15] 0

CC(=O)Oc1ccccc1C(=O)O [aspirin]
inactive: [1] 0 | [2] 0 | [3] 0 | [4] 0 | [5] 0 | [6] 0 | [7] 0 | [8] 0 | [9] 0 | [10] 0 | [11] 0 | [12] 0 | [13] 0 | [14] 0 | [15] 0

C1CCN2C[C@@H]3C[C@@H](CN4CCCC[C@@H]34)[C@H]2C1 [Sparteine (-)]
inactive: [1] 0 | [2] 0 | [3] 0 | [4] 0 | [5] 0 | [6] 0 | [7] 0 | [8] 0 | [9] 0 | [10] 0 | [11] 0 | [12] 0 | [13] 0 | [14] 0 | [15] 0

CCCCCOC(=O)Nc1nc(=O)n([C@@H]2O[C@H](C)[C@@H](O)[C@H]2O)cc1F [capecitabine]
inactive: [1] 0 | [2] 0 | [3] 0 | [4] 0 | [5] 0 | [6] 0 | [7] 0 | [8] 0 | [9] 0 | [10] 0 | [11] 0 | [12] 0 | [13] 0 | [14] 0 | [15] 0

CCC(=C(CC)c1ccc(O)cc1)c1ccc(O)cc1 (stereo in doubt) [diethylstilbestrol]
inactive: [1] 0 | [2] 0 | [3] 0 | [4] 0 | [5] 0 | [6] 0 | [7] 0 | [8] 0 | [9] 0 | [10] 0 | [11] 0 | [12] 0 | [13] 0 | [14] 0 | [15] 0

COCCOC(=O)C1=C(C)NC(C)=C(C(=O)OC(C)C)C1c1cccc([N+](=O)[O-])c1 (stereo not given) [nimodipine]
inactive: [1] 0 | [2] 0 | [3] 0 | [4] 0 | [5] 0 | [6] 0 | [7] 0 | [8] 0 | [9] 0 | [10] 0 | [11] 0 | [12] 0 | [13] 0 | [14] 0 | [15] 0

COc1ccc([C@@H]2Sc3ccccc3N(CCN(C)C)C(=O)[C@@H]2OC(C)=O)cc1 [diltiazem]
inactive: [1] 0 | [2] 0 | [3] 0 | [4] 0 | [5] 0 | [6] 0 | [7] 0 | [8] 0 | [9] 0 | [10] 0 | [11] 0 | [12] 0 | [13] 0 | [14] 0 | [15] 0
